# Methyltransferases: Primary Screen for Target Class Profiling of Small Molecule Inhibitors of Methyltransferases. purified enzyme, MTase-Glo SAH luminescence; active compounds read low. calls only at 40 µM. 25,000 compounds, 3.9% hits. AID 1745853, 2022; call rule not given here
#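 Each enzyme was assayed with SAM and its substrate. SAH formation detected by MTase-Glo luminescence; single-point 40 uM screen[…].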
# The depositor's hits bear a star; i = inactive; + = active, no number. Only a selection was taken, and hits are over-represented in it overall. % is set by controls: 0 for no effect and ±100 for the full control effect.
SMILES,Methyltransferases
Cc1ccc(C(=O)Cn2nc3n(CC(C)C)c(=O)c4ccc(C(=O)NC(C)C)cc4n3c2=O)c(C)c1,i
Cc1c(Cl)cccc1N1C(=O)c2cc(C(C)(C)C)nn2CC1(C)C(=O)NC1CCCCC1 (configuration not stated),i
O=C(CCCc1nnc2n3nc(-c4ccccc4)nc3c3ccccc3n12)N1CCC(N2CCCCC2)CC1,+
CCCC1c2cccn2CCN1C(=O)Nc1cc(OC)cc(OC)c1 (configuration not stated),i
COc1ccc(CCNc2nc3c(S(=O)(=O)c4ccc(C)cc4)nnn3c3ccccc23)cc1OC,i
N#C/C(=C\c1ccc(O)c(O)c1)C(=O)Nc1ccccc1,i
Cc1ccc(NC2=CC(=O)c3sc(C)nc3C2=O)cc1,+
O=C(NCCCc1ccccc1)c1cccc(-c2cc(O)c3ncccc3c2)c1,+
CC1(C(=O)NC2CCCCCCC2)Cn2c(ccc2-c2ccco2)C(=O)N1Cc1ccc(Cl)cc1 (configuration not stated),i
Cc1cccc(N2C(=O)c3ccc(-c4ccco4)n3CC2(C)C(=O)NC2CCCC2)c1C (configuration not stated),i
CC1(C(=O)NC2CCCCCCC2)Cn2c(cc3occc32)C(=O)N1CCc1ccccc1 (configuration not stated),i
O=C(COC(=O)C(Cc1c[nH]c2ccccc12)NC(=O)c1ccc(Br)cc1)c1ccccc1 (configuration not stated),i
CC1=NOC(C(=O)N2CCCn3nc(C(=O)NCCN(C)C)cc3C2)C1 (configuration not stated),i
Nc1ncnc2c1c(-c1cccc(OCc3ccccc3)c1)cn2C1CC(CN2CCC2)C1 (configuration not stated),+
CCCCN1C(=O)c2cc(C(=O)Nc3ccccc3OC)nn2CC1(C)C(=O)NC1CCCC1 (configuration not stated),i
CCCn1c(=O)c2ccc(C(=O)NCC(C)C)cc2n2c(SCC(=O)c3ccc(F)cc3)nnc12,i
NC[C@@](O)(c1ccc(Cl)cc1)c1ccc(-c2cn[nH]c2)cc1,+
C[C@@H]1C[C@H](C)CN(CCC(=O)Nc2ccc(Br)cc2)C1,i
COc1cccc(CNC(=O)c2c(C)noc2-c2ccccc2OC)c1,i
CN1CCN(CCCNC(=O)CCc2nnc3n(Cc4ccccc4Cl)c(=O)c4ccccc4n23)CC1,i
CC1CCN(S(=O)(=O)c2ccc3c(ccn3CC(=O)NC(C)c3ccccc3)c2)CC1 (configuration not stated),i
Cc1cccc(N2CCN(CCNC(=O)CCc3nnc4n(CC(C)C)c(=O)c5ccccc5n34)CC2)c1C,i
CCCCNc1ncc(C(=O)NCc2ccc(-n3ccnc3)cc2)c(NC2CCC(O)CC2)n1 (configuration not stated),+
CCC(C)NC(=O)c1ccc2c(=O)n(CC(C)C)c3nn(Cc4cccc(C)c4)c(=O)n3c2c1 (configuration not stated),i
Cc1ccc(Cn2c(=O)c3ccccc3n3c(=O)n(CC(=O)c4ccc(C)cc4)nc23)cc1,i
SMILES,Methyltransferases
COC(=O)C1=COC(OC2OC(CO)C(O)C(O)C2O)C2C(C)C(OC(C)=O)C(OC(=O)c3ccccc3)C12 (configuration not stated),i
Cn1c2c(c3ccccc31)C(C(=O)NCc1ccc(F)cc1)N(c1cccc(Cl)c1)C(=O)CS2 (configuration not stated),i
CCOc1ccc(NC(=O)N2CCn3cccc3C2C)cc1 (configuration not stated),i
CCCn1c(=O)c2ccc(Cl)cc2n2c(=O)n(Cc3ccccc3F)nc12,i
CCOC(=O)c1ccc(NS(=O)(=O)c2ccc3c(c2)n(C)c(=O)n3C)cc1,i
Cn1cc(-c2ccc3c(c2)CCN3C(=O)Cc2cccc(C(F)(F)F)c2)c2c(N)ncnc21,i
O=C(O)COCCN1CCN([C@H](c2ccccc2)c2ccc(Cl)cc2)CC1,i
O=C(C1CCCC1)N1CC2(CCN(Cc3cccnc3)CC2)Cc2ccccc21,i
Cc1ccc(CNS(=O)(=O)c2ccc3[nH]c4c(c3c2)CCCC4)o1,i
Cn1cc(-c2ccc(F)c(C(F)(F)F)c2)nc1C1CCN(c2ncnc3[nH]ncc23)CC1,+

# Screening data as filed in PubChem BioAssay.
